“And” between values parts separate entries of the source, which are not always exact repeats. Identical values can stand only once. For some assays here: Measured potencies and affinities stand elsewhere. The source made the active and inactive calls.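 The calls were made as follows, unless noted: active = mean z-score across replicates of 1.96 or higher in either the MELAS or the Rieske mutant cell line; inactive = the rest.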

A short description of experiment [1]: Wnt pathway potentiators raising nuclear beta-catenin – imaging, WNT3A-conditioned medium, mouse C2C12, NPC library, primary screen (AID 1117326; in the data active = nuclear beta-catenin stimulation mostly above about 4.2%, no sharp cut-off; inactive = mostly below about 10%). The note with it: stronger effect = higher value.
The nature of experiment [2]: stimulators of insulin release from INS-1E, primary screen, cell-based, 5 mM glucose, NPC library (AID 1117329;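 active = compound raises insulin release from rat beta cells at 5 mM glucose, no numeric limit stated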). The note with it: rat INS-1E insulin secretion, at 10 µM, stronger effect = higher value.
A short description of experiment [3]: growth inhibition of GSK3B-pretreated HCT116 cells – cell-based, CellTiter-Glo, 0.2 to 20 µM (AID 1117336;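 active = compounds lowering colon cancer cell viability after pretreatment blocking the GSK3B kinase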). The note with it: HCT116 viability after GSK3B inhibitor, at 20 µM, stronger effect = higher value.
Experiment [4] in a line: inhibition of endothelial tube formation, primary screen, imaging, VEGF stimulated, CD31 staining, tube area, NPC library (AID 1117340;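 active = compound that reduces growth-factor-driven endothelial tube area in a mixed cell culture, no cutoff stated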). The following applies: VEGF-stimulated ADSC/ECFC co-culture, at 10 µM, stronger effect = higher value.
The nature of experiment [5]: GLP1 release stimulators, primary, NCI-H716, NPC library (AID 1117341;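 active = compound raises GLP1 secretion from the human gut endocrine cells, with no numeric limit stated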). The note with it: NCI-H716 cells, at 10 µM, stronger effect = higher value.
The nature of experiment [6]: HCT116 colon cancer cell growth inhibition, primary screen, CellTiter-Glo luminescence, NPC library (AID 1117342;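 active = compounds that lower survival of HCT116 colon cancer cells in the luminescence readout, no numeric limit stated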). The following applies: at 20 µM (top of the series). On the technique in general: In ATP-based viability assays light output follows the ATP content of the culture.
A short description of experiment [7]: reduced SW480 viability measured with CellTiter-Glo, NPC library, primary (AID 1117343;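 active = compounds that lower viability of the colon cancer cells in the luminescence readout, with no numeric limit stated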). The following applies: CellTiter-Glo luminescence; at 20 µM (top of the series).
Experiment [8] in a line: NPC library primary testing for decreased DLD-1 cell viability via CellTiter-Glo (AID 1117346;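 active = compounds that lower survival of DLD-1 colon cancer cells in the luminescence readout, no cutoff given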). The note with it: DLD-1 viability, CellTiter-Glo luminescence; at 20 µM (top of the series).
Experiment [9] addresses 6-phosphogluconate dehydrogenase, decarboxylating (Homo sapiens) (UniProt P52209). The experiment in a line: inhibition of human phosphogluconate dehydrogenase – biochemical, recombinant enzyme, NADPH absorbance, primary screen (AID 1159550;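 active = at least 20% inhibition of 6-phosphogluconate dehydrogenase activity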). The note with it: recombinant 6PGD, NADPH absorbance 341 nm; at 10 µM; stronger effect = higher value.
Experiment [10] can be described thus: EMT-state selective cytotoxicity in co-culture – imaging, PC-3E GFP, TEM4-18 mCherry, primary screen (AID 1345086;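 active = compounds killing one labelled cell type while sparing the other, by normalised counts and ratio limits, not self-fluorescent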;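 as to all read-outs here: cells exposed to compound for 72 h before imaging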;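 as to red/green cell ratio (normalised): normalised mesenchymal count divided by normalised epithelial count so high means epithelial killing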). The following applies: PC-3E GFP / TEM4-18 mCherry co-culture, imaging cell counts, at 1 µM; for red/green cell ratio (normalised): actives lie on both sides, counts scaled to control wells, 1 = unselective.
The nature of experiment [11]: MELAS cybrid and Rieske KO viability enhancers – cell-based, MELAS cybrids, Rieske KO mouse fibroblasts, CellTiter-Glo, primary screen (AID 1508586).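 Also: z relative to plate mean and SD of compound and empty wells.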 The note with it: low glucose.
For experiment [12], the target named is NAD(+) hydrolase SARM1 (Homo sapiens) (UniProt Q6SZW1). Kind of experiment: blocking NAD cleavage by SARM1 SAM-TIR – cell lysate, NAD-Glo luminescence (AID 1508614;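 active = compound whose remaining NAD level is above about 45 nM, limit read from the data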;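 also: higher remaining NAD means stronger inhibition of SARM1 NADase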). The following applies: SAM-TIR HEK293T lysate NADase, at 1 µM, stronger effect = higher value.
Chain of NAD(+) hydrolase SARM1 (Homo sapiens) (Q6SZW1 whole entry, looked up, the tested form may be a part): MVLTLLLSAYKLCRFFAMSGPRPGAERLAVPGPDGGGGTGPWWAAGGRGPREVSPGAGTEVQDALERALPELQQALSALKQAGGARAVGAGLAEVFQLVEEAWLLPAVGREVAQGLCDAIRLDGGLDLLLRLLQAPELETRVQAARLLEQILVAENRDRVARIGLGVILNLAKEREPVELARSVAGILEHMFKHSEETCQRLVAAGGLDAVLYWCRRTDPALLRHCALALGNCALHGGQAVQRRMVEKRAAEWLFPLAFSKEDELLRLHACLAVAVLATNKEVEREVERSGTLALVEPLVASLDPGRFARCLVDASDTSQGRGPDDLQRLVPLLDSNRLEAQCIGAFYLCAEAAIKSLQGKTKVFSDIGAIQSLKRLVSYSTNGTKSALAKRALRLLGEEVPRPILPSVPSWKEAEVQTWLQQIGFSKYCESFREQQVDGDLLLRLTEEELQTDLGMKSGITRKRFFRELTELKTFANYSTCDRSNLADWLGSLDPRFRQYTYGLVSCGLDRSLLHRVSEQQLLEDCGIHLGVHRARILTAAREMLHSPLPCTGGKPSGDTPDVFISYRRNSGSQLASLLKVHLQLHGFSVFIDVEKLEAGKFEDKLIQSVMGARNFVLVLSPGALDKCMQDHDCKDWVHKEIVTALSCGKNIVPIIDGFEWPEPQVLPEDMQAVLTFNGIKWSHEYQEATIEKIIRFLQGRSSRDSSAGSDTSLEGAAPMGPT
In experiment [13] the target is Mitogen-activated protein kinase 7 (Homo sapiens) (UniProt Q13164). The experiment in a line: Gal4-ERK5 driven luciferase induction – cell-based, HTS, primary screen (AID 1508626;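 active = luciferase signal above three times the same-plate solvent-only control wells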;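 also: luciferase driven by Gal4-ERK5 fusion binding five Gal4 sites before minimal TATA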). The note with it: HeLa Gal4-ERK5 transactivation, 18 h, at 5 µM, stronger effect = higher value.
Chain of Mitogen-activated protein kinase 7 (Homo sapiens) (Q13164 whole entry, looked up, the tested form may be a part): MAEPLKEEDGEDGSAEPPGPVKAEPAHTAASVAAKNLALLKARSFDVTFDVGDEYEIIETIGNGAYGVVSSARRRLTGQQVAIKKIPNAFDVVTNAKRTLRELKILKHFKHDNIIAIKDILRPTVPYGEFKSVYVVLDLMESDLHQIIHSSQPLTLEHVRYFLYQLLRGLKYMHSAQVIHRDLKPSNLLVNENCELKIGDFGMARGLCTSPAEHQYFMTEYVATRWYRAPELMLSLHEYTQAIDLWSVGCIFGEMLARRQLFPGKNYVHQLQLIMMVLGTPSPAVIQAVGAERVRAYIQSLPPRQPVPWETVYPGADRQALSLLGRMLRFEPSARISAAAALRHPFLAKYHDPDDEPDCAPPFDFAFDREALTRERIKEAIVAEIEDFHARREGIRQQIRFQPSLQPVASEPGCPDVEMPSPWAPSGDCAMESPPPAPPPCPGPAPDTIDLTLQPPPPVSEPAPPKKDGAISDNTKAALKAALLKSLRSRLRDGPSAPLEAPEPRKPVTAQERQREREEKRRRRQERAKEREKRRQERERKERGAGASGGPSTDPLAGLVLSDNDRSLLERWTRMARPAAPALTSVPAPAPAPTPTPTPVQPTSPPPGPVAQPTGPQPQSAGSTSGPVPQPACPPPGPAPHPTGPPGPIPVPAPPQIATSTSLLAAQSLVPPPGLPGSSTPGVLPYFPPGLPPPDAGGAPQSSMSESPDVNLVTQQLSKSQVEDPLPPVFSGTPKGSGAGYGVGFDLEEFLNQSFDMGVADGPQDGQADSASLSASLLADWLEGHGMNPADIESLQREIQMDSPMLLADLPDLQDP
Experiment [14] in a line: blockers of polyQ-driven CASP3 activation – cell-based (AID 1583). The note with it: polyglutamine-induced caspase-3 activation, cell assay; stronger effect = higher value;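 tested at 10 µM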.
Experiment [15] is described as follows: yeast 75Q aggregation reduction – 75Q-TubU reporter (AID 1593). The note with it: Yeast 75Q polyglutamine aggregation reporter.
A short description of experiment [16]: restoration of touch response, mutant HTT neurons – whole organism, C. elegans mechanosensory neurons, N-terminal huntingtin (AID 1599). The following applies: C. elegans polyQ-huntingtin mechanosensory neurons, stronger effect = higher value.
Experiment [17] in a line: blockers of cytochrome c efflux from mitochondria – biochemical, purified mitochondria (AID 1603).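 Also: mouse liver mitochondria challenged with calcium chloride; signal normalized to the plate average as 100%.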 The following applies: stronger effect = lower value.
Experiment [18] can be described thus: polyglutamine aggregate formation blockers (AID 1604). The following applies: polyglutamine-induced protein aggregation inhibition assay; stronger effect = higher value; tested at 2.5 µM.
Setting [19] is: measured here: epithelial PC-3E GFP cell survival.
[20] abbreviates: measured here: mesenchymal TEM4-18 mCherry cell survival.
[21] abbreviates: MELAS cybrid survival, CellTiter-Glo 48 h, stronger effect = higher value.
Setting [22] is: Rieske KO mouse fibroblast survival, CellTiter-Glo 72 h.

Chain of 6-phosphogluconate dehydrogenase, decarboxylating (Homo sapiens) (P52209 whole entry, looked up): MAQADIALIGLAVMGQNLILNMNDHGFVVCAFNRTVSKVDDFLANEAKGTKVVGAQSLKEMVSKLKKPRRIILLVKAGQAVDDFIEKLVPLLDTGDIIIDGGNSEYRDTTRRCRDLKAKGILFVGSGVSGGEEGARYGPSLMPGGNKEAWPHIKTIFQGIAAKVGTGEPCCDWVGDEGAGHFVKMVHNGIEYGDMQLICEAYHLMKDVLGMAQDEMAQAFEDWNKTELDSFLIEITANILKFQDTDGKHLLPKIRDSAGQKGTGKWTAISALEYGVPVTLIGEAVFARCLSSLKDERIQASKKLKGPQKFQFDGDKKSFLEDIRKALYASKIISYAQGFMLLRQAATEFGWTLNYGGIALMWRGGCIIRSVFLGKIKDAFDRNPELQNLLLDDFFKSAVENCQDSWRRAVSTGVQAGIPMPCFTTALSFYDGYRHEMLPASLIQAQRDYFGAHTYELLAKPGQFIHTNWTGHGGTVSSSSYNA

The inhibition is the drop in the measured response relative to a control, in per cent. Consider `CCCCCN=C(N)N/N=C/c1c[nH]c2ccc(OC)cc12`, for which the nuclear beta-catenin stimulation in experiment [1] (at 10 µM) was -2.1% (inactive); in experiment [1] (stimulation, at 2 µM), 5.8%. The insulin secretion stimulation in experiment [2] is 57.5% (active). Besides, the viability decrease in experiment [3] was 118% (active). Further, the tube area decrease in experiment [4] is 111% (active). Moreover, the GLP1 secretion stimulation in experiment [5] is 53.2% (active). In addition, the inhibition of viability in [6] was 125% (active). Besides, the viability decrease (inhibition) in [7] was 159% (active); in experiment [8] it was 102% (active). For the same compound, the inhibition in [9] is -7.67% (inactive). Further, in experiment [10], the red/green cell ratio (normalised) is 1.12 (inactive). The results for the normalised cell number in [10] (setting [19]) and in [10] (setting [20]) were 0.96 and 1.08, respectively. Moreover, the z-score was 0.364 (inactive) in experiment [11] (setting [21]) and 1.74 in experiment [11] (setting [22]). In experiment [12], the remaining NAD is 10 nM (inactive). In addition, the luciferase signal in experiment [13] is 68 AU (inactive).
With `c1ccc([C@H]2CN3CCSC3=N2)cc1`, the inhibition in experiment [14] was 60.8%; in [9] it was -3.99% (inactive). In experiment [15], this compound registered a score of 1.41. In experiment [16], this compound returned a rescue above control of -9.67. Moreover, in [17], the cytochrome c release ratio was 0.88. This compound also registered an inhibition of aggregation in experiment [18] of 72.2%. Further, the nuclear beta-catenin stimulation in experiment [1] (at 10 µM) was -0.8% (inactive); in experiment [1] (stimulation, at 2 µM), -0.5%. The insulin secretion stimulation in experiment [2] is 0.8% (inactive). Moreover, the viability decrease in experiment [3] was -1.75% (inactive). The tube area decrease in [4] is 2.3% (inactive). In [5], the GLP1 secretion stimulation was -1.2% (inactive). Moreover, in experiment [6], the inhibition of viability is -2.5% (inactive). Besides, the viability decrease (inhibition) in [7] is -10.8% (inactive); in experiment [8], -6.9% (inactive). Besides, the z-score in experiment [11] (setting [21]) is -0.321 (inactive) and -0.38 (inactive); in experiment [11] (setting [22]) it was -0.0854 and -1.67. In addition, in experiment [12], the remaining NAD is 10 nM (inactive). The luciferase signal in experiment [13] was 44 AU (inactive).
In the case of `CCN(CCO)CCCC(C)Nc1ccnc2cc(Cl)ccc12` (stereo not given), the results for the inhibition in experiment [14] and in experiment [9] were -6.7% and 13.2% (inactive), respectively. Moreover, in [15], the score stood at 1.54. Besides, the rescue above control in experiment [16] is -3.82. Besides, the cytochrome c release ratio in experiment [17] stood at 0.8. Besides, the inhibition of aggregation in [18] came out at 27.4%. In addition, the nuclear beta-catenin stimulation in [1] (at 10 µM) was 3.8% (inactive); in experiment [1] (stimulation, at 2 µM), 4.2%. Also, in [2], the insulin secretion stimulation is 1.6% (inactive). Moreover, the viability decrease in [3] is 18.3% (inactive). For the same compound, in [4], the tube area decrease is 22.5% (inactive). Further, the GLP1 secretion stimulation in experiment [5] is 4.3% (inactive). For the same compound, in [6], the inhibition of viability is 8.93% (inactive). In addition, the viability decrease (inhibition) is -0.9% (inactive) in [7] and -7.1% (inactive) in experiment [8]. Also, in experiment [10], the red/green cell ratio (normalised) is 0.76 (inactive). Further, the results for the normalised cell number in experiment [10] (setting [19]) and in experiment [10] (setting [20]) were 1.45 and 1.1, respectively. The values for the z-score in [11] (setting [21]) and in [11] (setting [22]) were -0.0994 (inactive) and 0.0866, respectively. In addition, the remaining NAD in [12] was 10 nM (inactive). Besides, the luciferase signal in [13] was 96 AU (inactive).
As to `CC(C)NCC(O)c1ccc(O)c(O)c1` (stereo not given), the inhibition was 19.5% in experiment [14] and -1.67% (inactive) in experiment [9]. The compound further registered a score in experiment [15] of 1.1. In addition, the rescue above control in experiment [16] turned out to be 7.5. Further, in experiment [17], the cytochrome c release ratio stood at 0.68. In addition, the inhibition of aggregation in [18] came out at 84.7%. In addition, the nuclear beta-catenin stimulation in experiment [1] (at 10 µM) is -0.3% (inactive); in [1] (stimulation, at 2 µM), 1.9%. For the same compound, the insulin secretion stimulation in experiment [2] is 1.4% (inactive). The viability decrease in [3] is 54.1% (active). Further, the tube area decrease in experiment [4] was -8.1% (inactive). Moreover, the GLP1 secretion stimulation in [5] is 6.8% (inactive). In addition, the inhibition of viability in experiment [6] is 33.2% (inactive). Moreover, the viability decrease (inhibition) in experiment [7] was 28.5% (inactive); in experiment [8], 23.6% (inactive). Moreover, in experiment [10], the red/green cell ratio (normalised) was 1.26 (inactive). Also, the results for the normalised cell number in [10] (setting [19]) and in [10] (setting [20]) were 1.07 and 1.35, respectively. Besides, the z-score in experiment [11] (setting [21]) was -0.378 (inactive) and -0.294 (inactive); in [11] (setting [22]) it was 0.858 and -1.25. The remaining NAD in experiment [12] is 10 nM (inactive). The luciferase signal in experiment [13] is 60 AU (inactive).

These data come from PubChem BioAssay.
